LGR2 inh – inhibitors of bursicon-induced Drosophila LGR2 receptor cAMP signaling; HEK293 LGR2, CRE-luciferase, bursicon-stimulated, 4 h; inhibition, % at 9.99 µM; 380,000 tested, 0.35% active; AID 720647;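 active = drop in luminescence signal, shown as inhibition above about 50% in the replicate tests, limit read from the data, passing the limit was not always enough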;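 note: agonist challenge used bursicon conditioned medium at about half maximal strength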
SIRT5 inh – inhibitors of human sirtuin-5 desuccinylase; 330,000 tested, 1.1% active; Purified SirT5, succinyl-peptide AMC, trypsin-coupled fluorescence; inhibition, % at 15 µM; in the data active = inhibition above about 15%
Target sequence (Q9NXA8 whole entry, looked up): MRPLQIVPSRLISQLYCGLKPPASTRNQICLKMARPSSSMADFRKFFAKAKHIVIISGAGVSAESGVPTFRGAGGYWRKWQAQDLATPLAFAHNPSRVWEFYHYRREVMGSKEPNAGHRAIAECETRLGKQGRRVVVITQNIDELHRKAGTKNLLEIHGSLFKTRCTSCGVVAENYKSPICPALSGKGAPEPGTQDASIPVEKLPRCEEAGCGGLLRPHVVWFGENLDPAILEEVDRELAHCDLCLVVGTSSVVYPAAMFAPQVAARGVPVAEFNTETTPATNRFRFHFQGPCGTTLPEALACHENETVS
PAX8 inh HTS – inhibitors of PAX8 transcriptional activity in RMG-I cells | RMG-I TPO-luciferase reporter, SteadyGlo, 24 h | inhibition, % at 12.6 µM | 360,000 tested, 1.2% active;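 active = mean replicate inhibition at least 60% with every replicate also reaching 60%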;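 note: luciferase light reporting Pax8 driven TPO promoter activity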
EWS-Fli inh – inhibitors of EWS/Fli oncoprotein transcriptional activity; inhibition, % at 12.6 µM; 350,000 tested, 0.67% active; A673 NR0B1-luciferase reporter, viability-normalised;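 active = mean inhibition of at least 50% after viability correction, with every replicate also passing that limit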;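 note: firefly luciferase signal divided by Alamar Blue viability fluorescence both relative to DMSO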
PGC1a acetyl inh – lowers PGC1a acetylation signal in U2OS cells. AlphaScreen anti-acetyl-lysine; with virally co-expressed GCN5 acetyltransferase. AID 651687. inhibition, % at 15.6 µM. 350,000 tested, 0.17% active;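 active = every replicate shows inhibition of at least 40%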
Ecoli rRNA inh – inhibits bacterial ribosomal RNA function over humanized ribosomes. GFP signal change (wild-type ribosome), % (test concentration not listed). E. coli WT GFP vs humanized-ribosome RFP mutants, fluorescence, 24 h; hits give low values; DMSO median 0, no signal -100. 350,000 tested, 1.6% active;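 active = significant combined selectivity score with lowered wild-type GFP, culture density cut under 30%, mutant RFP and density less affected; inactive = any of these conditions unmet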
Each line names hits and unclear results; the compound was inactive in the other large screens. An excerpt weighted towards active compounds, which were near 3.4% of everything screened.

c1cncc(C(c2nnnn2C2CCCCC2)N2CCCCC2)c1 (stereo not drawn)	Ecoli rRNA inh -20
CC1CCCN(c2ncnc3c2cnn3-c2ccccc2)C1 (stereo not drawn)	LGR2 inh 84, EWS-Fli inh 69
C/C=C/c1ccc2c(c1)O[C@H](CN(C)C(=O)c1ccc(F)cc1)[C@H](C)CN([C@H](C)CO)S2(=O)=O	none
Cc1ccc(-c2ccc(C3[C@H]4CNC[C@@H]3N4Cc3nccs3)cc2)cc1 (stereo partly drawn)	none (no result: PAX8 inh HTS, EWS-Fli inh, PGC1a acetyl inh)
C[N+](C)(C)CCCCCC[N+](C)(C)C	none (no result: PGC1a acetyl inh)
Cc1cccc(C(=O)O/N=C(\c2ccccc2)c2cccnc2)c1	none
c1ccc(CN2CCC(Nc3nc(-c4cccnc4)nc4ccccc34)CC2)cc1	Ecoli rRNA inh -32.5
Nc1ccc(Nc2nc(-c3ccncc3)cs2)cc1	Ecoli rRNA inh -17 (no result: PAX8 inh HTS)
CCOC(=O)c1cc(C(C)C)sc1NC(=O)COC(=O)CCS(=O)(=O)c1ccccc1	SIRT5 inh 34 (no result: LGR2 inh)
CC(C)C(=O)NN(C(=O)c1ccccc1)c1ccccc1	none (no result: PGC1a acetyl inh)
CN(C)c1ccc(C(CNC(=O)c2ccccc2)c2c[nH]c3ccccc23)cc1 (stereo not drawn)	none (no result: PGC1a acetyl inh)
COCC#Cc1ccc(CC[C@H]2O[C@H]3CC[C@@H](CO)O[C@H]3C[C@@H]2n2cc(C3CC3)nn2)cc1	none (no result: LGR2 inh, PAX8 inh HTS, Ecoli rRNA inh)
O=C(COC(=O)c1cc(S(=O)(=O)N2CCCCC2)ccc1N1CCOCC1)NCCc1ccc(F)cc1	Ecoli rRNA inh -20 (no result: PGC1a acetyl inh)
COc1ccc(N(CC(=O)Nc2ccc(F)c(F)c2)S(=O)(=O)c2c(C)n[nH]c2C)cc1	Ecoli rRNA inh -25.6 (no result: EWS-Fli inh)
COc1cccc(C(=O)Nc2ccc3c(c2)C(=O)N(C)C[C@H](OC)[C@@H](C)CN(CCc2ccccc2)[C@@H](C)CO3)c1	SIRT5 inh 18
COc1ccc(CN(C)C[C@H]2OCCCC[C@@H](C)Oc3ccc(NC(=O)c4ccncc4)cc3C(=O)N([C@@H](C)CO)C[C@@H]2C)cc1	none (no result: PAX8 inh HTS)
C[C@H]1CN([C@@H](C)CO)S(=O)(=O)c2ccc(-c3cncnc3)cc2O[C@H]1CN(C)Cc1ccc(Oc2ccccc2)cc1	SIRT5 inh 27
CN(C)C(=S)Nc1cccc(-c2n[nH]c(=S)o2)c1	none (no result: PGC1a acetyl inh)
COc1ccc2nc3cc(Cl)ccc3c(C#N)c2c1	none (no result: LGR2 inh)
NNC(=O)COc1ccccc1[N+](=O)[O-]	none
CC(=O)c1cccc(NC(=O)C2=CC(c3cccs3)=NS(=O)(=O)N2C)c1	Ecoli rRNA inh -19.5
C[C@H](O)C#Cc1ccc2c(c1)O[C@@H](CN(C)Cc1ccc(-c3ccccc3)cc1)[C@@H](C)CN([C@H](C)CO)S2(=O)=O	SIRT5 inh 22.5, PAX8 inh HTS 94.3
COc1ccc(C(=O)Nc2ccc3c(c2)OC[C@H](C)NC[C@H](C)[C@H](OC)CN(C)C3=O)cc1	none (no result: PAX8 inh HTS)
COc1ccc2c3c(n(C)c2c1)[C@@H](CO)NCC31CCN(C(=O)c2ccc(F)cc2)CC1	none (no result: PAX8 inh HTS)
COc1cc(/C=C2/C(=O)NN(c3ccc(Cl)c(Cl)c3)C2=O)cc([N+](=O)[O-])c1O	SIRT5 inh 22.1
CN1CCN(C2=C(Cl)C(=O)c3ccccc3C2=O)CC1	LGR2 inh 72.2 (no result: PGC1a acetyl inh)
C[C@H]1CN([C@@H](C)CO)C(=O)c2ccccc2-c2ccccc2CO[C@H]1CN(C)Cc1cccc2c1OCCCO2	none
COc1cccc(C2Oc3ccccc3C3CC(c4cccs4)=NN32)c1 (stereo not drawn)	Ecoli rRNA inh -29
Cc1ccc(C=Nc2ccc(N(C)C)cc2)o1	none (no result: PAX8 inh HTS)
